The list is not random: actives were taken first. Their share in the collection is about 0.92%.
LmPK inh – blocks Leishmania mexicana pyruvate kinase activity; Q27686; purified LmPK, Kinase-Glo ATP luminescence, 1 h; Potency, µM (series often up to 57.5 µM), for inactives: top-dose activity change, negative = inhibition, actives largely listed as inhibitors; 290,000 compounds, 0.37% hits; further: on the % scale 0 is the no-effect control and ±100 the full control effect
Target sequence (Q27686 whole entry, looked up): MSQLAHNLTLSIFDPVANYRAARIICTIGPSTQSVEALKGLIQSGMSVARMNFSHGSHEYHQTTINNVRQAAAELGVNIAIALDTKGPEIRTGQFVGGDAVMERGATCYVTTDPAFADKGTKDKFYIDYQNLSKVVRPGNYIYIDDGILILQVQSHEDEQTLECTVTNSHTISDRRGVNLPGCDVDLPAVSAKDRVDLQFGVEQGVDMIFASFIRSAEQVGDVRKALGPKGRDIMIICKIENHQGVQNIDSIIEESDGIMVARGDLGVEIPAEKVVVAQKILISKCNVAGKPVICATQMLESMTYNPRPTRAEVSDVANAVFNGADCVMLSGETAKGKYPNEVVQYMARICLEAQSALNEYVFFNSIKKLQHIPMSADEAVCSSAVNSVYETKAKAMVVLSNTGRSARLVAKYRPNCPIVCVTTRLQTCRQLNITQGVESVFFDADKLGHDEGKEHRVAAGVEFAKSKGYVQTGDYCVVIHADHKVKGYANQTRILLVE
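ATP generated from ADP (0.1 mM) and PEP (0.5 mM) by 0.1 nM LmPK over 1 h at room temperature (pH 7.2 imidazole buffer) was detected by coupled luciferase luminescence. Values were normalized to uninhibited and no-enzyme wells.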
TbPYK inhibitor – blocks Trypanosoma brucei pyruvate kinase; TbPYK enzyme, Kinase-Glo Plus ATP luminescence, 45 min; 410,000 compounds, 0.12% hits; Potency, µM (series often up to 76.8 µM), without a hit: top-dose activity, negative = inhibition, most hits filed as inhibitors; Q57TT1; AID 624173; further: on the % scale 0 is the no-effect control and ±100 the full control effect; nearly all actives have a fitted effect of over 50% in size
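Assay buffer: 50 mM TEA pH 7.2, 100 mM KCl, 10 mM MgCl2, 0.05% BSA, 0.01% Tween-20. Pyruvate kinase from T. brucei plus substrate met compound, then ADP (130 uM final). Luminescence was read post 45 min RT.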
AMA1-RON2 inh – AMA1-RON2 (P. falciparum) interaction inhibition | AlphaScreen AMA1-biotinylated RON2 peptide binding | Potency, µM (doses to about 58.2 µM), without a hit: at the highest dose activity change, negative = inhibition, usual class: inhibitors | 360,000 compounds, 0.2% hits;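 further: 0% = vehicle wells and -100% = peptide control; nearly all actives have a fitted effect of over 45% in size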
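AMA1 (3D7) with his tag at 25 nM final met compounds first, then biotinylated RON2 peptide at 25 nM; detection used donor plus acceptor beads, 10 µg/mL apiece, read by AlphaScreen after 30 min at room temperature.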
NS1 function inh – influenza NS1 inhibition; Potency, µM (titrated, usually from 46.1 µM), without a hit: top-dose activity, positive = more growth; 270,000 compounds, 0.4% hits; AID 2326; calls by dose curve; further: actives are rising curves; nearly all actives have a fitted effect of over 50% in size
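Read-out: OD600 growth recovery of NS1-expressing budding yeast. Cells grown overnight at 30C in -URA glucose medium, washed, resuspended and diluted 1:100 in 2% galactose assay medium, pH 6.0. Same strain lacking NS1 served as positive control.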
RE007 growth inh – less growth of the S. pombe RE007 Vpr strain; S. pombe RE007 Vpr strain, BacTiter-Glo ATP luminescence, 24 h; Potency, µM (doses to about 92.2 µM), for the others: at the top dose activity change, negative = less growth, actives largely listed as inhibitors; 360,000 compounds, 0.21% hits; AID 651644; active means well fitted falling curve with a large enough effect; inconclusive means small, poorly fitted or top-dose-only effect; inactive means no such curve, though single readings can be large or run the other way; further: on the % scale 0 is the no-effect control and ±100 the full control effect; nearly all actives have a fitted effect of over 50% in size
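Fission yeast RE007 carrying one integrated HIV-1 vpr copy, seeded at OD 0.01 in PMG+AL medium with 23 nL pinned compound. Grown 24 h at 30 degrees; viability read by BacTiter-Glo luminescence after 5 min.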
Numbers without * were called inactive; ? = inconclusive; / = not tested or not shown; [ ] = another dose, or the depositor's remark. Unless noted, the call rests on the fitted dose curve; in most records, active means well fitted curve in the direction sought with a large enough effect; inconclusive means small, poorly fitted or top-dose-only effect, or another doubt; inactive means no such curve, though single readings can be large; an effect the other way counts as inactive or inconclusive. Potency means the concentration at half of the fitted maximal effect.

SMILES	LmPK inh	TbPYK inhibitor	AMA1-RON2 inh	NS1 function inh	RE007 growth inh
COC1=C(Nc2ccc(OC)cc2)C(=O)c2ccccc2C1=O	-17%	-9%	13µM*	2%	?
O=[N+]([O-])c1cccc(/C=N\NC2=CS(=O)(=O)C=C2)c1	/	/	/	-3%	/
O=C(Nc1ccc2c(c1)OCO2)c1noc2c1CCCC2	-21%	-11%	-7%	-14%	5µM*
CCc1nc2ccc(C(=O)NC3CCN(C)CC3)cn2c1N(C)CCC(C)C	/	-3%	0%	/	?
CC1=C(C)/C(=N\OS(=O)(=O)c2ccccc2)C=CC1=O	7%	2%	?	-249%	7.9µM*
COC1=C(OC)C(=O)C(Sc2ccc3ccccc3c2)=CC1=O	/	1.8µM*	13µM*	/	7.1µM*
Cc1cc(C(F)(F)F)nn1Cc1n[nH]c(=S)n1-c1cccc(Cl)c1	-14%	?	35%	-5%	6%
Cc1cccc(NCCC(=O)c2ccc(Br)cc2)c1	-4%	-5%	-4%	-18%	?
C[C@]1(O)CC[C@H]2[C@@H]3[C@@H](O)CC4=CC(=O)CC[C@@]4(C)[C@H]3CC[C@]21C	/	/	/	-1%	/
Cc1ccc(NC2=C(Cl)C(=O)c3ccccc3C2=O)cc1	-11%	-6%	-23%	11%	-2%
O=S(=O)(O)c1ccc(O)c2cc(Nc3ccccc3)ccc12	/	?	3.2µM*	/	8%
CCN(CC)c1ccc(/C=C2\CCC(/C=C(/C#N)C(=O)Nc3ccccc3F)=C2N2CCOCC2)cc1	/	-10%	-16%	/	-10%
CC1(C)CC(=O)c2c(oc3cc(O)c(O)cc23)C1	-15%	-23%	1.6µM*	-8%	-4%
CN(C)c1ccc(/C=C2/C[N+](C)(C)C/C(=C/c3ccc(N(C)C)cc3)C2=O)cc1	/	-27%	22µM*	/	?
COc1ccc(-c2n[nH]c(=S)n2CC(C)C)cc1	28µM*	?	12%	-3%	-4%
NC(=O)C1CCN(C2CC(=O)N(c3cccc(F)c3)C2=O)CC1 (stereo unspecified)	-2%	3%	3%	-75%	14µM*
CC(C)(S)C(=O)NC(CS)C(=O)O (stereo unspecified)	/	0%	/	/	/
Cc1ccc(S(=O)(=O)NCC(=O)OC(C(=O)c2ccccc2)c2ccccc2)cc1 (stereo unspecified)	4%	-11%	3.2µM*	-49%	-4%
COc1cccc(N2C(=O)CC(N3CCC(c4nc5ccccc5[nH]4)CC3)C2=O)c1 (stereo unspecified)	-4%	-6%	21%	-78%	35µM*
COc1ccc(N2CCN(C(=O)c3cc(-c4cc(OC)ccc4OC)nc4ccccc34)CC2)cc1	2%	-8%	5µM*	20%	19%
CCOc1ccc(N(CC)S(=O)(=O)N2CCCC(C(=O)NCc3ccccc3Cl)C2)cc1 (stereo unspecified)	/	2%	/	/	/
Cc1nn(C)c(=O)n1-c1ccc(OCc2ccccc2)cc1	14µM*	-17%	-5%	-8%	-10%
C[C@@H]1CN(CC(=O)Nc2ccc3c(c2)Cc2cccc(-c4cc(=O)cc(N5CCOCC5)o4)c2S3)C[C@H](C)O1	/	0%	/	/	/
O=C(CSc1c2c(nc3cc(Cl)ccc13)CCCC2)NCCN1CCOCC1	0%	2%	-28%	/	-3%
Cc1cccc(-n2c(-c3ccncc3)n[nH]c2=S)c1	14µM*	?	-1%	7%	8%
SMILES	LmPK inh	TbPYK inhibitor	AMA1-RON2 inh	NS1 function inh	RE007 growth inh
COc1ccc(S(=O)(=O)Nc2ccc(O)c(Sc3ncn[nH]3)c2)cc1	2%	-7%	13%	-3%	5%
Nc1ccc(-c2nc3ccccc3o2)cc1	-15%	-7%	-8%	8%	-21%
CC(O)[C@@H](O)[C@H]1CNc2nc(N)[nH]c(=O)c2N1 (stereo partly specified)	/	/	/	-1%	/
Cc1ccc(S(=O)(=O)c2c(Nc3cc(F)ccc3F)sc(C(=O)c3ccc(F)cc3)c2N)cc1	/	1%	/	/	/
COc1ccc(N2CC(C(=O)N3CCC(c4nc5ccccc5[nH]4)CC3)CC2=O)cc1 (stereo unspecified)	/	-14%	-7%	/	-13%
CC(C)(CC(=O)Nc1ccccc1)C(=O)O	/	/	/	-1%	/
O=C(Nc1ccccc1C(=O)N/N=C/c1ccc(O)cc1)c1ccccc1	14µM*	-23%	37%	3%	?
C=CCNC(=O)c1ccc2c3n(nc2c1)-c1ccccc1CO3	14µM*	?	-3%	-61%	?
CC[C@H]1OC(=O)C[C@@H](O)[C@H](C)[C@@H](O[C@@H]2O[C@H](C)C[C@H](N(C)C)[C@@H]2O)[C@@H](CC=O)C[C@@H](C)C(=O)/C=C\[C@]2(C)O[C@H]2[C@@H]1C	/	-7%	/	/	/
Cc1ccnc(NC(=O)c2cc3ccccc3o2)c1	/	-17%	0%	/	-26%
C[C@H](CCC(=O)O)[C@H]1CC[C@@H]2[C@@H]3CC[C@H]4C[C@@H](O)CC[C@@]4(C)[C@@H]3C[C@H](O)[C@@]21C	/	/	/	6%	/
CCn1c(-c2csc3ccccc23)n[nH]c1=S	10µM*	?	42%	0%	8%
CCCCCCC[n+]1ccc(-c2cc[n+](CCCCCCC)cc2)cc1	-3%	-5%	1%	-9%	6.3µM*
CC(C)CNCCc1ccccn1	/	/	/	0%	/
COc1ccc(S(=O)(=O)Nc2cc(Sc3ncn[nH]3)c(O)c3ccccc23)cc1	3.2µM*	/	/	-189%	32µM*
CO[C@H]1/C=C/O[C@@]2(C)Oc3c(C)c(O)c4c(O)c(c(/C=N\N5CCN(C6CCCC6)CC5)c(O)c4c3C2=O)NC(=O)/C(C)=C\C=C\[C@H](C)[C@H](O)[C@@H](C)[C@@H](O)[C@@H](C)[C@H](OC(C)=O)[C@@H]1C	/	0%	/	/	/
COC(=O)CN(C)C1CC(=O)N(c2ccc(Cl)cc2)C1=O (stereo unspecified)	-5%	1%	82%	-48%	16µM*
CN1/C(=C\C(=O)c2cccs2)Sc2ccccc21	11µM*	-17%	37%	-52%	-19%
COc1ccc(C(=O)Nc2ccccc2C(=O)N/N=C/c2ccncc2)cc1OC	14µM*	-29%	2%	1%	8.9µM*
C[C@@H]1[C@H](O)[C@@H](C)C=CC=CCCC=CC=CC=CC=C[C@H](O[C@H]2O[C@@H](C)[C@H](O)[C@@H](N)[C@@H]2O)CC2O[C@](O)(C[C@@H](O)[C@H](O)CC[C@@H](O)C[C@@H](O)C[C@@H](O)CC(=O)O[C@H]1C)C[C@H](O)[C@H]2C(=O)O	/	0%	/	/	/
C=CCOc1ccc2ccccc2c1/C=N/O	2%	4%	8%	-95%	32µM*
Cc1cc(Nc2ccccc2C(=O)O)ccc1Cl	/	-6%	/	/	/
COc1cccc(-c2cn3nc(C)c(C)nc3n2)c1	13µM*	-28%	12%	-4%	?
CN(C)c1ccc(N=Nc2ccccc2C(=O)OCC(=O)N2CCCC2)cc1	-8%	-6%	?	6%	7%
N#CC(=C1C=C(Br)C(=NO)C=C1Cl)c1cccc2ccccc12	/	-2%	14µM*	/	-18%
COc1ccccc1OCc1n[nH]c(=S)n1Cc1ccccc1	-1%	4µM*	69%	/	14%
Cc1ccc(-c2n[nH]c(=S)n2-c2ccccc2)cc1	?	?	20%	-2%	18%
Cn1cc(CNCc2cnc3ccccn23)c(-c2ccc(Oc3ccccc3)cc2)n1	-3%	-12%	28µM*	4%	8%
COc1cc(OC)c(OC)cc1/C=N/n1c(-c2n[nH]c3c2CCC3)n[nH]c1=S	-20%	2.5µM*	97%	3%	20%

From PubChem BioAssay
